Laboratory results from PubChem BioAssay (NCATS).
Results filed as inconclusive are left out. Activity calls are given as the source filed them. Calls come from the whole dose curve; as a rule, active = well fitted curve in the direction sought with a large enough effect; inconclusive = small, poorly fitted or top-dose-only effect, or another doubt; inactive = no such curve, though single readings can be large; an effect the other way counts as inactive or inconclusive.

Experiments:
[1] = P-glycoprotein substrates identified in KB-8-5-11 adenocarcinoma cell line, qHTS therapeutic library screen (AID 1346987); note: series mostly up to about 44 µM; nearly all actives have a fitted effect of over 65% in size
Outline: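 KB-8-5-11, a colchicine-selected P-gp-overexpressing KB-3-1 subline, was grown without colchicine for the assay. Cells were seeded at 500 cells/well, dosed in concentration-response and incubated 72 h at 37 degree C, 5% CO2. Viability was read by CellTiter-Glo luminescence.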

[2] = NS1 protein of Zika virus - qHTS assay to identify small molecule inhibitors in human HEK 293 cells (AID 1347053); note: series mostly up to about 46 µM; nearly all actives have a fitted effect of over 55% in size
Outline: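 Following 20 h seeding, HEK 293 cells took compound, then 1 h later ZIKV MR766 (MOI = 0.5). Incubation ran 24 h at 37 C before TR-FRET detection of NS1; a drop in signal indicates inhibition.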

[3] = qHTS of pediatric cancer cell lines to identify multiple opportunities for drug repurposing: Primary screen for TC32 cells (AID 1347089); note: nearly all actives have a fitted effect of over 60% in size
Outline: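 A viability screen of TC32 cells was run over 48 h, with primary MIPE doses spanning 0.78 nM–46 µM and NPC doses 0.59 nM–46 µM. ATP luminescence (CellTiter-Glo) served as the read-out.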

[4] = qHTS of pediatric cancer cell lines to identify multiple opportunities for drug repurposing: Primary screen for DAOY cells (AID 1347090); note: series mostly up to about 46 µM; nearly all actives have a fitted effect of over 55% in size
Outline: (§1)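 Eight- or eleven-point concentration series, 48 h treatment at 37 degrees C in growth media; readout CellTiter-Glo luminescence. Potency and efficacy were taken from the concentration-response curves.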

[5] = qHTS of pediatric cancer cell lines to identify multiple opportunities for drug repurposing: Primary screen for SJ-GBM2 cells (AID 1347091)
Outline: as §1

[6] = qHTS of pediatric cancer cell lines to identify multiple opportunities for drug repurposing: Primary screen for A673 cells (AID 1347092); note: nearly all actives have a fitted effect of over 45% in size
Outline: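 Titration-based qHTS on A673 cells: MIPE compounds spanned 11 points (0.78 nM to 46 µM final), NPC compounds 8 points (0.59 nM to 46 µM final). Viability after 48 h was measured by ATP luminescence.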

[7] = qHTS of pediatric cancer cell lines to identify multiple opportunities for drug repurposing: Primary screen for BT-37 cells (AID 1347094); note: series mostly up to about 57 µM
Outline: (§2)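 Readout: CellTiter-Glo luminescence, 48 h treatment. Controls DMSO (neutral) and bortezomib 2.3 µM final (positive). Potency and efficacy taken from primary-screen concentration-response curves.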

[8] = qHTS of pediatric cancer cell lines to identify multiple opportunities for drug repurposing: Primary screen for NB-EBc1 cells (AID 1347095)
Outline: as §2

[9] = qHTS of pediatric cancer cell lines to identify multiple opportunities for drug repurposing: Primary screen for U-2 OS cells (AID 1347096); note: nearly all actives have a fitted effect of over 50% in size
Outline: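 Cells (500-1,000/well) in growth media were settled 5 h at 37 degrees C, then given compounds for 48 h. Viability was read as CellTiter-Glo luminescence. Primary runs used MIPE at 11 points (0.78 nM-46 µM) and NPC at 8 points (0.59 nM-46 µM); follow-ups used 11 points.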

[10] = qHTS of pediatric cancer cell lines to identify multiple opportunities for drug repurposing: Primary screen for SK-N-MC cells (AID 1347093); note: series mostly up to about 46 µM
Outline: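 Metabolically active cells were quantified by ATP-dependent luminescence (CellTiter-Glo, 15 min at room temperature) following 48 h treatment. Cells had been plated at 500-1,000 per well and settled for 5 h beforehand.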

Measured: Potency

Cc1cccc(C)c1NC(=O)CN(CC(=O)O)CC(=O)O
inactive: [1] | [2] | [3] | [4] | [5] | [6] | [7] | [8] | [9]

CN(N=O)C(=O)N[C@@H]1[C@@H](O)[C@H](O)[C@@H](CO)O[C@@H]1O
inactive: [1] | [2] | [3] | [4] | [5] | [6] | [7] | [8] | [9]

Oc1ccc(C(O)CNCCCCCCNCC(O)c2ccc(O)c(O)c2)cc1O (centres undefined)
inactive: [1] | [2] | [3] | [4] | [5] | [10] | [7] | [8] | [9]

Cn1cc[nH]c1=S
inactive: [1] | [2] | [3] | [4] | [5] | [10] | [7] | [8] | [9]

CC(C)(C)C(=O)NCCCC(=O)O
inactive: [1] | [2] | [3] | [4] | [5] | [6] | [7] | [8] | [9]

N[C@H](C(=O)O)c1ccc(O)cc1
inactive: [1] | [2] | [3] | [4] | [5] | [6] | [7] | [8] | [9]

CN(C)CCN(Cc1ccccc1)c1ccccn1
inactive: [1] | [2] | [3] | [4] | [5] | [6] | [7] | [8] | [9]

O=C(O)[C@H](O)c1ccccc1
inactive: [1] | [2] | [3] | [4] | [5] | [6] | [10] | [8] | [9]

CCC(=O)c1ccc(O)cc1
inactive: [1] | [2] | [3] | [4] | [5] | [6] | [10] | [7] | [8] | [9]

C[C@H](N)[C@H](O)c1cccc(O)c1
inactive: [1] | [2] | [3] | [4] | [5] | [6] | [10] | [7] | [8] | [9]

CS(=O)(=O)c1ccc([C@@H](O)[C@@H](CF)NC(=O)C(Cl)Cl)cc1
inactive: [1] | [2] | [3] | [4] | [5] | [6] | [7] | [8] | [9]

Nc1ccc(S(=O)(=O)Nc2ccc(Cl)nn2)cc1
inactive: [1] | [2] | [3] | [4] | [5] | [6] | [10] | [7] | [8] | [9]

Cc1ccc(C(C)C)cc2c(C)ccc1-2
inactive: [1] | [2] | [3] | [4] | [5] | [6] | [7] | [8] | [9]

N[C@@H](CSCCCO)C(=O)O
inactive: [1] | [2] | [3] | [4] | [5] | [10] | [7] | [8] | [9]

CO/N=C(\C(=O)N[C@@H]1C(=O)N2C(C(=O)O)=C(CSc3nc(=O)c(O)nn3C)CS[C@H]12)c1csc(N)n1
inactive: [1] | [2] | [3] | [4] | [5] | [6] | [10] | [7] | [8] | [9]

Cc1cc(CC(=O)O)n(C)c1C(=O)c1ccc(Cl)cc1
inactive: [1] | [2] | [3] | [4] | [5] | [6] | [10] | [7] | [8] | [9]

NS(=O)(=O)c1cc2c(cc1Cl)NC(CSCc1ccccc1)=NS2(=O)=O
inactive: [1] | [2] | [3] | [4] | [5] | [6] | [10] | [7] | [8] | [9]
